High-throughput results from PubChem.
This is a sample that favours compounds with a hit; in the whole collection about 17% have one here.
TDP1 cell noCPT – qHTS for Inhibitors of human tyrosyl-DNA phosphodiesterase 1 (TDP1): qHTS in cells in absence of CPT; DT40 Tdp1-/- hTDP1 cells, no CPT, ATP luminescence, 48 h; AID 686978, 2013; Potency, µM (highest dose often 46.2 µM), most hits filed as inhibitors; 15% of 420,000 active; further: nearly all actives have a fitted effect of over 55% in size
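Seeded 400 DT40-hTDP1 cells/well (vehicle DMSO, no 20 nM CPT); pinned compounds; ≥48 hr at 37 °C; CellTiter-Glo luminescence as viability measure.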
ClpP mod – qHTS Assay for Activators of ClpP | ATP-dependent Clp protease proteolytic subunit (Bacillus subtilis (strain 168)), P80244 | purified B. subtilis ClpP, FRET peptide cleavage, 20 min | Potency, µM (titrated, usually from 57.5 µM) | 1.9% of 340,000 active; active means well fitted falling curve with a large enough effect; inconclusive means small, poorly fitted or top-dose-only effect; inactive means no such curve, though single readings can be large or run the other way; further: the source files actives as falling curves though it sought activators and does not explain the sign; nearly all actives have a fitted effect of over 65% in size
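FRET quenching reversal measured ClpP activation: 10 microg/mL B. subtilis ClpP at pH 8 with the FRET-FV decapeptide, read at 430 nm after 320 nm excitation. The 20-min minus 0-min signal was scaled between DMSO/no-enzyme wells and ADEP (5.8 microM final).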
DT40 TDP1 CPT – growth inhibition of DT40 Tdp1-/-;hTDP1 cells with camptothecin (screen for TDP1 inhibitors) | chicken DT40 Tdp1-/-;hTDP1 cells + 20 nM CPT, ATP luminescence, 48 h | Potency, µM (top dose mostly 46.2 µM), most hits filed as inhibitors | 12% of 420,000 active; further: nearly all actives have a fitted effect of over 55% in size
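Chicken DT40 Tdp1-/- cells complemented with human TDP1, 400 cells/well, exposed to compounds plus 20 nM camptothecin for at least 48 h at 37 C; viability read as ATP content by CellTiter-Glo luminescence.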
TDP1 inh – TDP1 (human) enzyme inhibition; Q9NUW8; recombinant TDP1, AlphaScreen DNA substrate cleavage; Potency, µM (top dose mostly 130 µM), usual class: inhibitors; 0.28% of 350,000 active; AID 485290; further: nearly all actives have a fitted effect of over 40% in size
Target sequence (Q9NUW8 whole entry, looked up): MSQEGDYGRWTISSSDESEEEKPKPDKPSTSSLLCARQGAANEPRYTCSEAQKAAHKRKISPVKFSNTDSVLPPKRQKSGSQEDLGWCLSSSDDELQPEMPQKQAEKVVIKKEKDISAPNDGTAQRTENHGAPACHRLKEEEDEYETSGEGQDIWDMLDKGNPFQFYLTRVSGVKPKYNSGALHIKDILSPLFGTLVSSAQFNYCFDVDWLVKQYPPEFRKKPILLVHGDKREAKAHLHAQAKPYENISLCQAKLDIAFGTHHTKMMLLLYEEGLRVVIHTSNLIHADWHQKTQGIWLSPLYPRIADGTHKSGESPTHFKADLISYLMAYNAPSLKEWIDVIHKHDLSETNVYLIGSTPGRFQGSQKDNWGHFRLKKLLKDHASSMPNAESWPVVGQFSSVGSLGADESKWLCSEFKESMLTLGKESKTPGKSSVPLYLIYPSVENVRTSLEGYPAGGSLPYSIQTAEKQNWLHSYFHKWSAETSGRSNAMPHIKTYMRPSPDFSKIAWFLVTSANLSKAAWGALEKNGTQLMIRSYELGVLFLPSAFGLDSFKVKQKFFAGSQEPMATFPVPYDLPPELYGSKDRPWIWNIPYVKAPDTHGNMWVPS
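E. coli-derived human Tdp1, 1 nM final. Cpd preinc 15 min RT; substrate 15 nM final, 5 min RT; AS bead mix 10 ug/ml final, 10 min RT. Signal loss = tyrosine-FITC cleavage. No-enzyme wells = max signal.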
A number is an active result; – = inactive; ? = inconclusive; · = not tested or not shown. Unless noted, the call rests on the fitted dose curve; in most records, active means well fitted curve in the direction sought with a large enough effect; inconclusive means small, poorly fitted or top-dose-only effect, or another doubt; inactive means no such curve, though single readings can be large; an effect the other way counts as inactive or inconclusive.

SMILES | TDP1 cell noCPT | ClpP mod | DT40 TDP1 CPT | TDP1 inh
Cc1ccc(NC(=O)CSc2nc3n[nH]c(C)c3c(=N)n2-c2ccccc2C)cc1C | ? | – | – | –
CC(=O)N1CCCc2cc(S(=O)(=O)N3CCC(C(=O)N(C)C4CCCCC4)CC3)ccc21 | 23µM | – | ? | –
COc1ccc2c(c1)c(C(=O)N/N=C/c1ccc(Br)cc1)c(C)n2C | 10µM | – | 10µM | ·
CCN(CC)C(=O)[C@H]1C[C@H](CC(=O)NCCCOC)C(=O)N2CCc3c([nH]c4cc(CCC(=O)N(C)C)ccc34)[C@]12C | – | – | – | –
CCCCCCCCN1C(=O)[C@H](CC(=O)NCc2ccccc2)C[C@@]2(C(=O)OCC)CCCC=C12 | ? | – | ? | ·
COc1ccc(CCNc2oc(COc3ccccc3F)nc2C#N)cc1OC | 26µM | – | ? | –
Cc1ccc(S(=O)(=O)Nc2cc(=O)[nH]c(SCC(=O)Nc3ccccc3Cl)n2)cc1 | – | – | – | 35µM
CCOC(=O)[C@]12CCCC=C1N(Cc1ccc3c(c1)OCO3)C(=O)[C@H](CC(=O)N1CCCC1)C2 | 21µM | – | ? | ·
Cc1ccc(Cn2cc3c(n2)-c2c(oc(C(=O)Nc4ccc(F)cc4F)c2C)CC3)cc1 | ? | – | ? | –
CN(C)c1ccc(CNC(=O)c2cnc3sc(N4CCOCC4)nn3c2=O)cc1 | – | – | – | –
CN(Cc1ccc(-n2cccn2)cc1)Cc1cn(C)nc1-c1ccccc1F | – | · | – | –
CN(C)c1ccc(NC(=O)Cn2c(SCc3ccc(F)cc3)nc3cccnc32)cc1 | ? | – | ? | –
CCn1c(/C(C#N)=C/c2ccccc2Cl)nc2ccccc21 | 26µM | – | ? | –
COc1ccc(C)cc1NS(=O)(=O)c1ccc2c(c1)N(C)CCO2 | 15µM | – | ? | –
Cc1ccc(N2C(=O)CSC23C(=O)N(CC(=O)NCc2ccccc2)c2ccccc23)cc1C (centres undefined) | ? | – | ? | –
COc1ccc(-c2cc(C(=O)N3CCN(c4ccccc4)CC3)c3ccccc3n2)cc1OC | 16.4µM | ? | ? | –
Cc1cc(NC(=O)NCc2ccc3c(c2)CCN3C(=O)c2ccccc2)ccc1Br | 16.4µM | – | ? | –
CCOc1ccc(CCNC(=O)c2ccc3c(=O)[nH]c4c(C(=O)NC(C)C)sc(=S)n4c3c2)cc1 | 13µM | – | 23.1µM | –
COC(=O)C1=C(C)NC(C)=C(C(=O)OCCCN2CCC(c3ccccc3)(c3ccccc3)CC2)[C@H]1c1cccc([N+](=O)[O-])c1 | 11.9µM | · | 11.9µM | –
NS(=O)(=O)c1cccc(NC(=O)COC(=O)CCSc2ccccc2)c1 | – | 16µM | – | –
O=C(NCCC1=CCCCC1)C1CCCN(S(=O)(=O)c2cnc[nH]2)C1 (centres undefined) | – | – | – | –
CCCS(=O)(=O)c1c(S(=O)(=O)CCC)c2cc(CC)ccn2c1C(=O)c1ccc(OC)cc1 | ? | – | ? | ·
COc1cc(OC)c(OC)cc1CNCc1ccco1 | – | – | – | ·
Cc1ccc(Cn2nnc(C(=O)Nc3cc(C)ccc3C)c2N)cc1 | – | – | ? | –
COc1ccc(CCNC(=O)C2CCN(Cc3nc(-c4cccc(Cl)c4)oc3C)CC2)cc1OC | 21µM | – | 18µM | –
SMILES | TDP1 cell noCPT | ClpP mod | DT40 TDP1 CPT | TDP1 inh
Cc1cccc(N2CCN(C(=O)c3ccc(CNc4c(N5CCC(C)CC5)c(=O)c4=O)cc3)CC2C)c1 (centres undefined) | ? | – | 20.6µM | –
COc1ccc(OC)c(CNC(=O)c2ccc(N3Cc4ccccc4Oc4ncccc43)s2)c1 | ? | ? | ? | –
Clc1ccc2c(N3CCCC3)ccnc2c1 | ? | – | ? | –
Cc1nc(CS(=O)(=O)c2ccc(Cl)cc2)cc(Sc2ccc(Cl)cc2)n1 | ? | – | – | –
O=C(Cn1c(C(=O)N2CCc3ccccc3C2)cc2sccc21)c1ccccc1 | ? | – | 29µM | –
COc1ccc(NCc2cc3ccccc3[nH]c2=O)cc1 | ? | – | ? | –
S=c1[nH]nc(CSCCOc2ccccc2)o1 | – | · | – | –
O=C(NCCC1=CCCCC1)C1CCN(S(=O)(=O)c2ccc(Br)s2)CC1 | 21µM | – | 21µM | –
O=C(Nc1ccccc1)C(Cc1ccccc1)N1Cc2ccccc2C1=O (centres undefined) | – | – | – | –
